Measurements published in PubChem BioAssay AID720611 (Broad Institute, 2013).
Potency and affinity values are given separately. The source made the active and inactive calls.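 The calls were made as follows: active = viability loss with half-effect dose no higher than twice the top dose, at all three exposure times; inconclusive = exposure times disagree or give unclear fits; inactive = inactive at every exposure time.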

Experiment: SNB-19 glioblastoma cell viability over time, late-stage follow-up, mechanism study for HRAS target identification, CellTiter-Glo ATP luminescence, 8-48 h, dry powder (AID 720611)
Settings: SNB-19 viability; series mostly up to 35 µM

| SMILES | outcome |
| --- | --- |
| Cc1onc(C(=O)N2CCN(C(c3ccncc3)c3ccncc3)CC2)c1[N+](=O)[O-] | inactive |
| CCC(=O)N(c1ccc(OC)c(Cl)c1)C(C(=O)NCCc1ccccc1)c1cccs1 (configuration not stated) | inactive |
